Assay results taken from the supplement of paper PMC10849652.
Targets with a hit are over-represented here; the source holds about 8,800 in all. About 0.5% of all pairs of compound and target were hits.

How the values were obtained:
Experiment in all cases: log2 fold change, soluble protein after heating vs DMSO (PISA); higher = thermal stabilisation; K562 lysate, 10 uM; active = over 0.2 and 3.5 SD of the protein, either way, in both replicates (recomputed)
[1] = compound: CCCS(=O)(=O)Nc1ccc(F)c(C(=O)c2c[nH]c3ncc(-c4ccc(Cl)cc4)cc23)c1F [vemurafenib]
Outline: (§1)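 Log-two fold change in thermal stability relative to solvent controls is reported from duplicates. For each sample, crude K562 extract from dounce-homogenised pellets in PBS pH 7.4 with 1 mM MgCl2, at 1 mg/mL protein, was treated with 10 μM compound for 30 min. Aliquots heated for 3 min across 48°C-58°C were pooled, brought to 0.5% NP-40 at 4°C and cleared at 21,000xg for 90 min. The supernatant was quantified by TMTpro 16plex LC-MS/MS with channel sums equalised.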

[2] = compound: CCCS(=O)(=O)Nc1ccc(F)c(C(=O)c2c[nH]c3ncc(Cl)cc23)c1F
Outline: as §1

[3] = compound: CCN(CCCOc1ccc2c(Nc3cc(CC(=O)Nc4cccc(F)c4)[nH]n3)ncnc2c1)CCOP(=O)(O)O [barasertib]
Outline: as §1

[4] = compound: CC[C@@H]1C(=O)N(C)c2cnc(Nc3ccc(C(=O)NC4CCN(C)CC4)cc3OC)nc2N1C1CCCC1
Outline: as §1

[5] = compound: CC[C@@H]1C(=O)N(C)c2cnc(Nc3ccc(C(=O)N[C@H]4CC[C@H](N5CCN(CC6CC6)CC5)CC4)cc3OC)nc2N1C(C)C [volasertib]
Outline: as §1

[6] = compound: CCn1c(C(=O)N(C2CC2)C2CC2)cc2c3c(ncn3C)c(Nc3cc(C)n(C)n3)nc21
Outline: as §1

[7] = compound: CCn1cc(-c2ccnc3[nH]c(-c4cccc(CN(C)C)c4)cc23)c(-c2ccc(NC(=O)N(C)C)cc2)n1
Outline: as §1

[8] = compound: CN1CCC(CNc2ccc3ncc(-c4cccc(OC(F)(F)F)c4)n3n2)CC1
Outline: as §1

[9] = compound: CN1CCN(CCOc2cc(OC3CCOCC3)c3c(Nc4c(Cl)ccc5c4OCO5)ncnc3c2)CC1 [saracatinib]
Outline: as §1

[10] = compound: CN1CCN(c2nc(C3=C(c4c[nH]c5ccccc45)C(=O)NC3=O)c3ccccc3n2)CC1 [sotrastaurin]
Outline: as §1

[11] = compound: CN1CC[C@H](c2c(O)cc(O)c3c(=O)cc(-c4ccccc4Cl)oc23)[C@H](O)C1 [alvocidib]
Outline: as §1

[12] = compound: CN1CCc2c(c3ccccc3n2Cc2ccc(C(=O)NO)cc2)C1 [Tubastatin A]
Outline: as §1

[13] = compound: CNC(=O)C1=CC=CC=C1NC2=NC(=NC=C2Cl)NC3=C(C=C(C=C3)N4CCOCC4)OC
Outline: as §1

[14] = compound: CNC(=O)c1ccc(Nc2ncc(C(F)(F)F)c(NCc3nccnc3N(C)S(C)(=O)=O)n2)cc1 [defactinib]
Outline: as §1

[15] = compound: CNc1nc(-c2ccc3c(N)n[nH]c3c2)cc(N2C[C@@H](C(=O)NC3CCCCC3)CC[C@H]2C)n1
Outline: as §1

[16] = compound: COC(=O)N[C@@H](C)CNc1nccc(-c2cn(C(C)C)nc2-c2cc(Cl)cc(NS(C)(=O)=O)c2F)n1 [encorafenib]
Outline: as §1

[17] = compound: COC(=O)[C@H](CCSC)NC(=O)C1=C(C=C(C=C1)NC[C@H](CS)N)C2=CC=CC=C2
Outline: as §1

[18] = compound: COc1cc(Nc2ncc3c(n2)-c2ccc(Cl)cc2C(c2c(F)cccc2OC)=NC3)ccc1C(=O)O [alisertib]
Outline: as §1

[19] = compound: COc1cc2nc(-c3cc(F)ccc3O)nc(N[C@@H]3CNC[C@H]3C(C)(C)O)c2cc1OC
Outline: as §1

[20] = compound: COc1cc2ncnc(Nc3ccc(F)c(Cl)c3)c2cc1OCCCN1CCOCC1 [gefitinib]
Outline: as §1

Measured: log2 fold change

N4BP2 (UniProt Q86UW6)
inactive: [1] -0.001 | [2] 0.052 | [3] -0.018 | [4] 0.029 | [5] -0.014 | [6] 0 | [8] 0.029 | [9] 0.018 | [10] 0.05 | [11] 0.063 | [12] -0.17 | [13] 0.052 | [14] 0.021 | [15] -0.004 | [16] 0.06 | [17] 0.003 | [18] 0.016 | [19] 0 | [20] -0.005
active: [7] -0.336

OTC (UniProt P00480)
UniProt P00480, sequence (P00480 whole entry, looked up): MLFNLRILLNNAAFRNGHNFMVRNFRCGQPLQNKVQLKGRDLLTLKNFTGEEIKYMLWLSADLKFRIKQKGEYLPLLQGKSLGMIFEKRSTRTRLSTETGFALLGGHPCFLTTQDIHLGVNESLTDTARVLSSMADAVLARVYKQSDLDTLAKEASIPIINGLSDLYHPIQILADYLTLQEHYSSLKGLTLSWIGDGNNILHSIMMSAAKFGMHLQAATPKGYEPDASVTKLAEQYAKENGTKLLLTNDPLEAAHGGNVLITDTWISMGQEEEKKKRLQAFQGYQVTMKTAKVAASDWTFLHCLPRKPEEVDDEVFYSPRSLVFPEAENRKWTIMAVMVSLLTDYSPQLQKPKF
active: [11] -1.18
inactive: [1] 0.072 | [2] -0.063 | [3] 0.063 | [4] -0.246 | [5] 0.018 | [6] -0.035 | [7] -1.43 | [8] 0.371 | [9] 0.012 | [10] 0.282 | [12] 0.148 | [13] -0.134 | [14] -0.188 | [15] -0.152 | [16] -0.047 | [17] -0.018 | [18] 0.218 | [19] -0.023 | [20] 0.184

NAT1 (UniProt P18440)
UniProt P18440, sequence (P18440 whole entry, looked up): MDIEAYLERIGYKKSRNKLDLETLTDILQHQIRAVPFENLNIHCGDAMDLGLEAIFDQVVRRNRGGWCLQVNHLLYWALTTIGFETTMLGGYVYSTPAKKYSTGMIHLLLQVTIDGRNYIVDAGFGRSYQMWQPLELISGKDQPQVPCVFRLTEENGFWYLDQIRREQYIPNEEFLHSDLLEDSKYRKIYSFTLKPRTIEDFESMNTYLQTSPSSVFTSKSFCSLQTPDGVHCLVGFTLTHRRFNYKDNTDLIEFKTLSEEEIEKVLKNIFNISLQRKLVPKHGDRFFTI
inactive: [1] 0.04 | [2] -0.003 | [3] -0.104 | [4] 0.003 | [5] 0.009 | [6] -0.012 | [7] -0.149 | [8] -0.014 | [9] -0.001 | [10] 0.078 | [11] 0.038 | [12] -0.087 | [13] -0.025 | [14] 0.05 | [15] -0.046 | [16] -0.02 | [17] 0.006 | [18] 0.035 | [19] 0.039 | [20] 0.031

PAK1 (UniProt Q13153)
UniProt Q13153, sequence (Q13153 whole entry, looked up): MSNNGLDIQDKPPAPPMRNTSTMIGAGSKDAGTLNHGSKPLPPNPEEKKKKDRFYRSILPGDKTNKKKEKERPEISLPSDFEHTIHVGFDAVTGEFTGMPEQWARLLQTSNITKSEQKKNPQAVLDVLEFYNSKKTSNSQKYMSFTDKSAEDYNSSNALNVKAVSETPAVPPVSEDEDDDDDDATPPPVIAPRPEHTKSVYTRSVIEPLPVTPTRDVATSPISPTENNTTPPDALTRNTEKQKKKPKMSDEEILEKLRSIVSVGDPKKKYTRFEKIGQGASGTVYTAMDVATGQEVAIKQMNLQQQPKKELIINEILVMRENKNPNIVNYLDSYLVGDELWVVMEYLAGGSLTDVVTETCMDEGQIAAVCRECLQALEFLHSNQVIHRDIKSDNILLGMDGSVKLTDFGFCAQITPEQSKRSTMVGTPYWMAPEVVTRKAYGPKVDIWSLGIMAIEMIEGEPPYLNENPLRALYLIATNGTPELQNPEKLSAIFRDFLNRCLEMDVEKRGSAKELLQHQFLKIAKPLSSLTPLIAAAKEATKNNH
inactive: [1] -0.013 | [2] 0.001 | [3] -0.001 | [4] -0.002 | [5] 0.023 | [6] -0.011 | [7] 0.013 | [8] 0.06 | [9] 0 | [10] -0.054 | [11] -0.023 | [12] 0.026 | [13] 0.011 | [14] -0.006 | [15] 0.044 | [16] -0.012 | [17] 0.023 | [18] 0.016 | [19] 0.02 | [20] -0.06

NEDD8 (UniProt Q15843)
UniProt Q15843, sequence (Q15843 whole entry, looked up): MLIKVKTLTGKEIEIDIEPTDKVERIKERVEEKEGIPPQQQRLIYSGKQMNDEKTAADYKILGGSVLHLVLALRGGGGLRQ
inactive: [1] 0.063 | [2] 0.019 | [3] 0.113 | [4] -0.003 | [5] 0.045 | [6] 0.041 | [7] 0.025 | [8] -0.107 | [9] 0.02 | [10] 0 | [11] 0.169 | [12] 0.132 | [13] 0.083 | [14] 0.019 | [15] 0.037 | [16] 0.015 | [17] -0.062 | [18] 0.021 | [19] -0.03 | [20] -0.148

NCAPH (UniProt Q15003)
UniProt Q15003, sequence (Q15003 whole entry, looked up): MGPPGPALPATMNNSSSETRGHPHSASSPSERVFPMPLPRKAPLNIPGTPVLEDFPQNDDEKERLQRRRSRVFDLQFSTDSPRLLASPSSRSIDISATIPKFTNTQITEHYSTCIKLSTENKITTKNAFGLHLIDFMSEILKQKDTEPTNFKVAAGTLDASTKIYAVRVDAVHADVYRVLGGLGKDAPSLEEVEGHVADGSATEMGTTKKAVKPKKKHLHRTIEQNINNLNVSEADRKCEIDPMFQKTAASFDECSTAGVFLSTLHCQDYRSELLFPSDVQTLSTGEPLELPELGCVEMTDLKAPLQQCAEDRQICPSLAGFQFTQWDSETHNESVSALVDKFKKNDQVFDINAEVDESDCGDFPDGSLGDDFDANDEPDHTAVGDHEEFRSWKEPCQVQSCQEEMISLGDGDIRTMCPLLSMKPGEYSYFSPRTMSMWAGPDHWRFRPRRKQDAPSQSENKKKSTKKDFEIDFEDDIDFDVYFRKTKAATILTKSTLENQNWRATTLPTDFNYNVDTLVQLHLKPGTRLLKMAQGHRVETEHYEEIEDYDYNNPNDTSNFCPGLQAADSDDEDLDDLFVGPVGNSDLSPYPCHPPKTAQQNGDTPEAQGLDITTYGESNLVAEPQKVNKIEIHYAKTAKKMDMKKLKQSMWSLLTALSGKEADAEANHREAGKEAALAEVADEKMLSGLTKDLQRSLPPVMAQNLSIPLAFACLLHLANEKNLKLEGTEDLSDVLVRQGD
inactive: [1] -0.015 | [2] 0.001 | [3] 0.012 | [4] -0.046 | [5] -0.044 | [6] 0.027 | [7] -0.057 | [8] -0.035 | [9] -0.016 | [10] 0.015 | [11] 0.007 | [12] -0.089 | [13] 0.008 | [14] 0.015 | [15] 0.023 | [16] 0.013 | [17] 0.063 | [18] 0.015 | [19] 0.018 | [20] 0.006

MRPL58 (UniProt Q14197)
inactive: [1] 0.104 | [2] -0.017 | [3] 0.033 | [4] -0.033 | [5] -0.043 | [6] 0.004 | [7] 0.148 | [8] -0.151 | [9] 0.04 | [10] 0.019 | [11] 0 | [12] -0.065 | [13] 0.027 | [14] -0.045 | [15] 0.033 | [16] 0.011 | [17] -0.078 | [18] -0.021 | [19] -0.02 | [20] -0.04

MYO1D (UniProt O94832)
inactive: [1] 0.073 | [2] 0.018 | [3] 0.05 | [4] 0.006 | [5] -0.003 | [6] -0.002 | [7] -0.05 | [8] -0.035 | [9] -0.001 | [10] 0.041 | [11] 0.026 | [12] -0.091 | [13] -0.006 | [14] 0.048 | [15] -0.008 | [16] 0.058 | [17] -0.012 | [18] -0.019 | [19] 0.012 | [20] -0.016

NIPSNAP3A (UniProt Q9UFN0)
active: [11] 0.288
inactive: [1] -0.005 | [2] 0.018 | [3] -0.04 | [4] 0.043 | [5] 0.019 | [6] -0.024 | [7] 0.324 | [8] -0.213 | [9] -0.002 | [10] 0.021 | [12] 0.015 | [13] 0.016 | [14] -0.021 | [15] 0.025 | [16] 0.016 | [17] -0.022 | [18] -0.023 | [19] 0.005 | [20] -0.023

NCAPD2 (UniProt Q15021)
UniProt Q15021, sequence (Q15021 whole entry, looked up): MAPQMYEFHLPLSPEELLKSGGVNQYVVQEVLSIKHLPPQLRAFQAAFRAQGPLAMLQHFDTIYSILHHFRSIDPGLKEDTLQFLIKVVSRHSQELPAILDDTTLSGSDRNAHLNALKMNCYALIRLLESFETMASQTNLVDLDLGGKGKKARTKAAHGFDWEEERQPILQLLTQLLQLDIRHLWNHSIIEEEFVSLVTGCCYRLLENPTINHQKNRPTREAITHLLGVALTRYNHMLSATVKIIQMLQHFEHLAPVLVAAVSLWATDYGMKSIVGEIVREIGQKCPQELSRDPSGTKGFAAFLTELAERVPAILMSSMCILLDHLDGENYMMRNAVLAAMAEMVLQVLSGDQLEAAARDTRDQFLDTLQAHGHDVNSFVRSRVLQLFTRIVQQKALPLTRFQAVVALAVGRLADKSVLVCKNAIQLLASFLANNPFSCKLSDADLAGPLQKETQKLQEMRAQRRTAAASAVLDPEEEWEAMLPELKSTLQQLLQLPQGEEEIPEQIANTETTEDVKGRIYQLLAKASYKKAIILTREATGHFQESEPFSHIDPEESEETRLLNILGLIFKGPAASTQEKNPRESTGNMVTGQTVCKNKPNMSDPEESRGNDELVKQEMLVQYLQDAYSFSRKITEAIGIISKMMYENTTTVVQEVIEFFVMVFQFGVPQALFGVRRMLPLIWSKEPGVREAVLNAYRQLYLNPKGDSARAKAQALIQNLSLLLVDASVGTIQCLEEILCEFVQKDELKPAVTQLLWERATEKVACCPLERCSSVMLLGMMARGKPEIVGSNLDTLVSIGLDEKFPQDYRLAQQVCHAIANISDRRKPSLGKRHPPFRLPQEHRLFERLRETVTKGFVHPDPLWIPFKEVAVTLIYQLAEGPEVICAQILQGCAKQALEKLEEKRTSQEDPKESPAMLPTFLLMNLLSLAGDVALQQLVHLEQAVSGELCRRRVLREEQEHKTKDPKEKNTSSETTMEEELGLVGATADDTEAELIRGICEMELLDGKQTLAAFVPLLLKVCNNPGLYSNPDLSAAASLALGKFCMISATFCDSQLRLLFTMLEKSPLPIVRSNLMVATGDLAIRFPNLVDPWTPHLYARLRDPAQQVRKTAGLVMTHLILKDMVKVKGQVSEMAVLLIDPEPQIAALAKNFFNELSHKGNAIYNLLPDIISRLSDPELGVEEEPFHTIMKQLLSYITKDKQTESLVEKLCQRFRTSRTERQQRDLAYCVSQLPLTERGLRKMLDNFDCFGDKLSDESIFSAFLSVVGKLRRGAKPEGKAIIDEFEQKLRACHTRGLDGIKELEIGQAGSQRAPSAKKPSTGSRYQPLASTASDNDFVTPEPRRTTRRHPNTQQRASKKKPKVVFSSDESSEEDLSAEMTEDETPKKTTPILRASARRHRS
inactive: [1] 0.025 | [2] 0.014 | [3] 0.016 | [4] -0.027 | [5] -0.057 | [6] 0.022 | [7] -0.037 | [8] -0.055 | [9] 0.006 | [10] 0.021 | [11] 0.007 | [12] -0.119 | [13] 0.013 | [14] 0.002 | [15] -0.018 | [16] 0.013 | [17] 0.076 | [18] 0.004 | [19] -0.005 | [20] -0.016

NDC1 (UniProt Q9BTX1)
inactive: [1] 0.053 | [2] -0.051 | [3] 0.075 | [4] 0.081 | [5] 0.016 | [6] -0.02 | [7] -0.3 | [8] 0.155 | [9] 0.032 | [10] 0.011 | [11] -0.131 | [12] -0.046 | [13] -0.001 | [14] -0.058 | [15] -0.044 | [16] 0.03 | [18] 0.011 | [19] 0.047 | [20] -0.031
active: [17] -0.297

NEBL isoform 2 (UniProt O76041)
UniProt O76041, sequence (O76041 whole entry, looked up): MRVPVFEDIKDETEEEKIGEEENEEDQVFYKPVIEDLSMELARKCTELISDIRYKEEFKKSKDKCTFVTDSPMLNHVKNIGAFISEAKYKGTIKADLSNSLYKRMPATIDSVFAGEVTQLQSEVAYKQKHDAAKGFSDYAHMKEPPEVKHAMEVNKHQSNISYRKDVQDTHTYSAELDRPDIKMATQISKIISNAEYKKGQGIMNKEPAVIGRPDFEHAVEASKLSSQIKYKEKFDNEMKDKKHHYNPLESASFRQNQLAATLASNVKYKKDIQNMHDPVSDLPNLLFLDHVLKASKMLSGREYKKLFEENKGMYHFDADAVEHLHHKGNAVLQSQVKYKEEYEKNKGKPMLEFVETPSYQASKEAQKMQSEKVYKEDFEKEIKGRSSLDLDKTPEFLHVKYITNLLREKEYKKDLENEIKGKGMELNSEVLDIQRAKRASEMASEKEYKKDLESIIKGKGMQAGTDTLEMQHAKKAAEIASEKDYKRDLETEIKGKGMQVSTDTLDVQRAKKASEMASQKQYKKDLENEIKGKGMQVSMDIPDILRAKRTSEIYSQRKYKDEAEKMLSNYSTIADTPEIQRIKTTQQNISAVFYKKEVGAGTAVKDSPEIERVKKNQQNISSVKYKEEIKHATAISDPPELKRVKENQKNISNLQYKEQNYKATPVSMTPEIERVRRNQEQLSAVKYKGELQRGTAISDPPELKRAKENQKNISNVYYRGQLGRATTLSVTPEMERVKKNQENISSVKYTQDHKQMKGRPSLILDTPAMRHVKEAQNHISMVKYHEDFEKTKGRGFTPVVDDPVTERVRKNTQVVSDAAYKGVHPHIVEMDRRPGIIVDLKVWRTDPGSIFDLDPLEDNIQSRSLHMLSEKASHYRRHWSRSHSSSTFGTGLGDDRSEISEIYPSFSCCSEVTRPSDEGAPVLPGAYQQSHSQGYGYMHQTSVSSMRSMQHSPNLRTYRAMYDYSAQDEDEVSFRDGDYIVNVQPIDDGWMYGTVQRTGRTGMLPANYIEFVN
inactive: [1] 0.014 | [2] 0.009 | [3] -0.078 | [4] 0.02 | [5] 0.051 | [6] -0.041 | [7] -0.108 | [8] 0.084 | [9] 0.023 | [10] -0.039 | [11] -0.079 | [12] 0.07 | [13] 0.012 | [14] 0.011 | [15] 0.023 | [16] 0.009 | [17] -0.043 | [18] -0.024 | [19] -0.003 | [20] 0.037

OPA1 isoform 2 (UniProt O60313)
inactive: [1] 0.022 | [2] 0.029 | [3] 0.024 | [4] -0.057 | [5] -0.033 | [6] 0.037 | [7] -0.016 | [8] -0.192 | [9] 0.007 | [10] 0.014 | [11] 0.012 | [12] 0.038 | [13] -0.032 | [14] -0.013 | [15] -0.042 | [16] -0.017 | [17] 0.053 | [18] 0.03 | [19] -0.041 | [20] -0.003

NOB1 (UniProt Q9ULX3)
active: [7] 0.274
inactive: [1] -0.002 | [2] 0.032 | [3] -0.053 | [4] -0.045 | [5] -0.02 | [6] -0.003 | [8] -0.102 | [9] 0.018 | [10] -0.009 | [11] 0.077 | [12] -0.129 | [13] -0.005 | [14] 0 | [15] -0.011 | [16] 0.036 | [17] 0.037 | [18] 0.047 | [19] -0.031 | [20] -0.022

NCKAP1L (UniProt P55160)
inactive: [1] -0.14 | [2] 0.032 | [3] 0.131 | [4] -0.068 | [5] 0.004 | [6] -0.049 | [7] -0.025 | [8] -0.082 | [9] -0.083 | [10] 0.032 | [11] -0.033 | [12] -0.043 | [13] 0.198 | [14] 0.009 | [15] 0.063 | [16] 0.058 | [17] -0.223 | [18] 0.022 | [19] -0.025 | [20] -0.059

NFIC (UniProt P08651)
UniProt P08651, sequence (P08651 whole entry, looked up): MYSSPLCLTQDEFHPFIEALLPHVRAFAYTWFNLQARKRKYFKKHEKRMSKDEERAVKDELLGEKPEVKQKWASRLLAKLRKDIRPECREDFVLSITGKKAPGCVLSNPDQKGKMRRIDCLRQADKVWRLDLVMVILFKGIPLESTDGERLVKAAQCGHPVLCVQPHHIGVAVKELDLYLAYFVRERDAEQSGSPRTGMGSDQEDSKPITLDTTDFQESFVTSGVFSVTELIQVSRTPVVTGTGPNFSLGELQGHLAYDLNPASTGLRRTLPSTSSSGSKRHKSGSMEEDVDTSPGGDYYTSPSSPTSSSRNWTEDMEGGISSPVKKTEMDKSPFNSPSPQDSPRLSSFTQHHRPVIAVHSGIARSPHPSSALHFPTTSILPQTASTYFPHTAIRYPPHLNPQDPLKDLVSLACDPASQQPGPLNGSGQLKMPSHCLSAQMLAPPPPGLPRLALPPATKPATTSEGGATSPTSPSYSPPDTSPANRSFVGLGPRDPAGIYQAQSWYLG
inactive: [1] -0.071 | [2] 0.014 | [3] -0.106 | [4] 0.101 | [5] -0.001 | [6] -0.01 | [8] 0.055 | [9] 0.049 | [10] -0.01 | [11] -0.103 | [12] -0.104 | [13] 0.078 | [14] -0.153 | [15] -0.048 | [16] 0.121 | [17] -0.025 | [18] 0 | [19] -0.025 | [20] 0.117
active: [7] -0.453
